# Data: PubChem BioAssay AID1347120 (National Center for Advancing Translational Sciences (NCATS), 2019)
# Screen size: about 390,000 compounds; about 930 (0.24%) were called active. Roughly 5% stayed inconclusive and do not appear here. Calls follow the shape of the dose curve; as a rule, active = well fitted activation curve with a large enough effect; inconclusive = small, poorly fitted or top-dose-only effect; inactive = no such curve, though single readings can be large or run the other way. The list comes from a sample in which actives are over-represented; it also holds similar structures and randomly drawn compounds.
# Test: qHTS for Suppressors of FUS Proteinopathy: Primary screen using FUS-linked yeast assay; also: nearly all actives have a fitted effect of over 55% in size;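 as to growth rescue (activation): plate controls were DMSO vehicle for no effect and reference control for full effect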
# Conditions: S. cerevisiae FUS-expressing, OD600, 24 h; Potency: growth rescue; series mostly up to 76.6 µM; growth rescue (activation): at the top concentration
# Description: Several widespread neurodegenerative diseases, including Alzheimer disease, Huntington disease, Frontotemporal Lobar Degeneration (FTLD) and Amyotrophic Lateral Sclerosis (ALS), share a common pathological feature, namely accumulation of specific protein aggregates in diseased tissue. These diseases which is associated with protein misfolding (proteinopathies) have become increasingly problematic as the population ages and life expectancies are extended. Most proteinopathies are currently incurable, a situation confounded by the fact that the basis of neurodegeneration is generally poorly understood. There exists urgent and significant need to find therapeutics that can inhibit the toxicity associated with protein aggregation. A novel approach to understand the underlying mechanisms of neurodegenerative diseases has recently emerged in which the disease conditions are modeled in the yeast (Saccharomyces cerevisiae), a tractable eukaryotic organism with conserved protein quality control mechanisms. Yeast offers quick and reliable genetic manipulations and can be easily tailored to high-throughput screening (HTS).
# For this project, a yeast model of the FUS proteinopathies (a spectrum of neurodegenerative diseases that include ALS and a subtype of FTLD) was generated and employed. The cytoplasmic accumulation of the DNA/RNA-binding protein FUS (also known as TLS) is causative to both familial and sporadic forms of ALS and FTLD. This yeast model recapitulates neuronal pathology by showing severe cytotoxicity associated with cytoplasmic accumulation of FUS aggregates and a specific interaction between FUS and TDP-43, another ALS-associated protein. […] Specifically, the cellular accumulation of misfolded FUS that disrupts RNA homeostasis in both yeast and higher eukaryotes. This model was validated to be suitable for quantitative HTS (qHTS) use for finding genetic or chemical factors that restore growth. […] Identified compounds that inhibits FUS-yeast toxicity is flagged, re-acquired, and validated for further investigation and optimization.
# NIH Chemical Genomics Center [NCGC]
# NIH Molecular Libraries Probe Production Centers Network [MLPCN]
# Assay Submitter (PI): Frank Shewmaker PhD, Uniformed Services University of the Health Sciences
# Compound CP55940 was used as the positive control. Column 1 was treated with CP55940 titration from 92uM (final concentration, 1:2 dilution), while Column 2 was treated with top dose 92uM. Columns 3 and 4 were treated with DMSO only as negative control to assess background and noise signal.
# Four hundred fifty microliter of cultured yeast (in 20mL rich medium) provided by Dr. Shewmaker lab was incubated at 30C at 99% humidity for 3hr. The culture was then spun down at 4000rpm for 5min and the cell pellet was resuspended in 2mL of Sdmin Media + ALU(330) + 2.5% Raffinose. One hundred microliter of the suspension was added to 900uL of water and OD of the solution was obtained. Twenty mL of responding medium (provided by Shewmaker lab) + 2.5% raffinose was added to ensure cell density of 0.1; the solution was incubated overnight. Working cell solution (FUS-yeast in Sdmi + Sdmi + 1X ALU + 2% galactose media) was prepared (final OD at 0.005) and 3uL was dispensed in a 1536-well Aurora high based clear bottom assay plates. Controls and library compounds (at various final concentrations from 40uM to 0.32uM) were added using a 1536-well pin array using the Kalypsys pin-tool. The plates were then incubated for 24hrs in a cell-culture incubator (30C; 99% humidity). Absorbance at 600nm was then read using the PerkinElmer ViewLux plate reader.
# Potency is read from the fitted curve at half-maximal effect.
SMILES,growth rescue (activation),Potency
COc1ccccc1C1/C(=C(/O)c2ccc(OC(C)C)cc2)C(=O)C(=O)N1c1cc(C)on1 (stereo not given),,20 µM (active)
CN(Cc1ccccc1)C(=O)CCS(=O)(=O)c1cc(Br)cc2c1N(C(=O)C1CC1)CC2,43.2% (inactive),
O=C(CN1CCOCC1)Nc1c2c(nc3c1CCC3)CCC2,-15.7% (inactive),
CCOC(=O)C1=C(c2ccccc2)Nc2ncnn2C1c1ccc(Cl)cc1 (stereo not given),-5.79% (inactive),
CCN1C(=O)[C@H]2[C@@H](c3ccc(-c4ccc(OC)cc4)cc3)N[C@@](Cc3ccccc3)(C(=O)OC)[C@H]2C1=O,-1.62% (inactive),
CCOc1ccc(N=Cc2c(O)n(-c3cccc(C)n3)c(=O)c3ccccc23)cc1,,8.91 µM (active)
CC(C)(C)c1ccc(S(=O)(=O)Nc2ccc(O)c(Sc3nc4ccccc4s3)c2)cc1,9.07% (inactive),
Cc1cc(NC(=O)C2CCC(CNS(=O)(=O)c3ccc(Br)s3)CC2)ccc1Br (stereo not given),-10.7% (inactive),
CCCNC(=O)C1CCN(c2nc3ccc(C)cc3[nH]2)CC1,4.98% (inactive),
Cc1cccc(-n2ncc(C(=O)N3CCc4ccccc4C3)c2C2CCN(C(=O)OC(C)(C)C)CC2)c1,-8.68% (inactive),
CCOC(=O)C1=C(C)NC2=C(C(=O)CC(C)(C)C2)C1c1ccsc1 (stereo not given),13.7% (inactive),
CCN(CC)S(=O)(=O)c1ccc2c(c1)N(CC(=O)NCC(C)c1ccccc1)C(=O)CO2 (stereo not given),14.3% (inactive),
C#CCOCCOCCOCCNc1nc(N2CCN(C(=O)C([C@@H](C)O)n3cc([C@@H](N)CCCCN)nn3)CC2)nc(N2CCN(C(=O)[C@H](CCCCN)n3cc(CN)nn3)CC2)n1 (stereo not given in full),1.02% (inactive),
CCCCn1c(N)c(N(CCC(C)C)C(=O)COC(=O)c2ccc(CC)cc2)c(=O)[nH]c1=O,35.6% (inactive),
CCCCOc1ccc(C(=O)N2CC(=O)Nc3ccc(Br)cc3C2c2ccc(F)cc2)cc1 (stereo not given),41.7% (inactive),
COc1ccc(CCNC(=O)c2ccc3c(c2)sc2nc(-c4ccc(C)cc4)cn23)cc1OC,5.69% (inactive),
COc1ccc(C2C(=O)N(C3CCCCCC3)CC(=O)N2CCc2ccc(Cl)cc2)cc1OC (stereo not given),21.5% (inactive),
COC(=O)c1cc2occc2n1Cc1nc(-c2ccc(C)cc2)oc1C,17.4% (inactive),
Cc1cc(/C=N/NC(N)=O)c(C)n1C1CCCCC1,,22.4 µM (active)
COC(=O)c1ccc(NC(=O)CCc2c(C)nn(-c3ccc(N4CCCC4)nn3)c2C)cc1,14.5% (inactive),
CCCCCN(C(=O)CCC(=O)OCC(=O)NC1CCC(C)CC1)c1c(N)n(CCCC)c(=O)[nH]c1=O (stereo not given),,31.6 µM (active)
CCN(C(=O)COC(=O)CCOc1cccc(C)c1)c1c(N)n(Cc2ccccc2)c(=O)[nH]c1=O,8.57% (inactive),
CC(C)(C)OC(=O)C[C@@H]1C/C=C\C[C@@H](CC(=O)N[C@H](CO)Cc2ccccc2)C(=O)NCCOC1=O,13.5% (inactive),

SMILES,growth rescue (activation),Potency
CCN1C(=O)[C@H]2[C@@H](c3ccc(-c4ccc(F)cc4)cc3)N[C@@](Cc3ccccc3)(C(=O)OC)[C@H]2C1=O,,11.2 µM (active)
Cc1cc(C(=O)Nc2cccc(C(F)(F)F)c2)c2c(C)nn(-c3cccc(F)c3)c2n1,15.4% (inactive),
CCOC(=O)c1c(NC(C)=O)c2c3c(sc2n1Cc1c(C)cc(C)cc1C)CCCC3,32.1% (inactive),
Cc1ccc(NC(=O)C(c2ccccc2)N2CCN(C(=O)c3ccco3)CC2)cc1 (stereo not given),31.1% (inactive),
Cc1onc(-c2ccc(F)cc2F)c1C(=O)Nc1cccc(C(F)(F)F)c1,8.05% (inactive),
Cc1cccc(NC(=O)C2CCCN2S(=O)(=O)c2cccc3nsnc23)c1C (stereo not given),18.3% (inactive),
CN(C)S(=O)(=O)c1cccc(NC(=O)COC(=O)C2(c3ccccc3F)CCCC2)c1,19.5% (inactive),
COc1cccc(CNC(=O)c2ccc3c(c2)sc2nc(-c4cccc(OC)c4)cn23)c1,11.4% (inactive),
CCN(C(=O)CSc1nnc(C)n2c1cc1occc12)c1ccccc1,22.4% (inactive),
CCc1ccc(S(=O)(=O)c2nnn3c2nc(NCc2ccccc2OC)c2cc(Cl)ccc23)cc1,-7.06% (inactive),
CC(=O)N1CCCc2cc(S(=O)(=O)N3CCC(C(=O)NCc4ccc(F)cc4)CC3)ccc21,2.3% (inactive),
COc1ccc(-c2onc(C)c2C)cc1S(=O)(=O)NCCc1ccccc1,10.1% (inactive),
COc1ccc(-c2cc(-c3nc(-c4cc(OC)c(OC)c(OC)c4)no3)[nH]n2)c(OC)c1,17.9% (inactive),
Cc1oc2ccc(O)c(CN3CCC(C)CC3)c2c1C(=O)Nc1ccccc1,0.0169% (inactive),
CC(C)c1ccc(NC(=O)c2ccc3c(O)c(S(=O)(=O)c4ccccc4)c(=O)[nH]c3c2)cc1,-2.38% (inactive),
COc1cccc(OC)c1OCCN1CCN(C(=O)c2ccco2)CC1,-15.5% (inactive),
Cc1ccc2[nH]c(=O)c(CN(CC3COCCO3)C(=O)Nc3ccccc3C)cc2c1 (stereo not given),-6.95% (inactive),
CN1CCN(C2(CNC(=O)COc3ccc(C(C)(C)C)cc3)CCCCC2)CC1,20.4% (inactive),
CON(C)S(=O)(=O)c1ccc2c(c1)NC(=O)C1CCCN21 (stereo not given),,28.2 µM (active)
C#CCOCCOCCOCCNc1nc(N2CCN(C(=O)[C@H](CCC(=O)O)n3cc(C(N)CO)nn3)CC2)nc(N2CCN(C(=O)[C@H](Cc3ccc(O)cc3)n3cc(C(N)[C@H](C)CC)nn3)CC2)n1 (stereo not given in full),11.9% (inactive),
Cc1ccc(-n2ncc(C(=O)N(C)Cc3ccccc3)c2-n2cccc2)cc1,37.3% (inactive),
COc1ccccc1CNC(=O)Cn1nc(C)c2nn(-c3ccc(Cl)cc3)c(C)c2c1=O,43.3% (inactive),
